The text below walks through data of PubChem BioAssay (EPA / NIEHS).

The target in assay [1] is human Vitamin D Receptor (VDR), VDR (gene 7421) (UniProt P11473). As to the kind of experiment: ATG_VDR_TRANS: Attagene TRANS-FACTORIAL HepG2 Assay for human Vitamin D Receptor (VDR) (AID 2283022; active = hit-call score of the fitted dose curve at least 0.9, where 1 is the maximum). In a few lines: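 Multiplexed TRANS reporter in HepG2; 24 h treatment; reporter mRNA by RT-PCR plus capillary electrophoresis; upregulation scored relative to DMSO.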
Assay [2] can be described thus: BSK_3C_SRB: Viability Assessment in the BioMAP Diversity Plus: 3C Assay (AID 2283023).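 Also: cells read 24 h after compound dosing; fitted both ways against DMSO so a hit may be signal rise or drop.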 Particulars: primary human endothelial cells (HUVEC). Summed up: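 Overt cytotoxicity is gauged in parallel confluent HUVEC cultures by SRB total-protein staining at the time of biomarker measurement, 24 h after dosing. Gain or loss of signal is fitted versus DMSO.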
Read-out in assay [3]: Matrix Metallopeptidase 1 (MMP1), MMP1 (gene 4312)
As to the kind of experiment: BSK_BE3C_MMP1: BioMAP Diversity Plus: BE3C Assay for Matrix Metallopeptidase 1 (MMP1) Biomarker Activity (AID 2283024). The settings on record: primary human bronchial epithelial cells; actives raise or lower the signal. Summed up:
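Primary human bronchial epithelial cells were dosed with test chemicals, and MMP1 levels were measured by ELISA 24 h later. Data were fitted bidirectionally against DMSO as the negative control and activity baseline.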

A short description of assay [4]: BSK_3C_Vis: BioMAP Diversity Plus: 3C Assay for Morphology Visualization (AID 2283025).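 Also: fitted both ways so gain or loss versus DMSO counts.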 The settings on record: primary human endothelial cells (HUVEC). Summed up:
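Human umbilical vein endothelial cells in the 3C system were imaged by light microscopy 24 h after chemical dosing to record cell morphology. Activity was fitted bidirectionally against DMSO as negative control and baseline; the endpoint serves as a background control.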

Read-out in assay [5]: Pselectin, SELP (gene 6403)
Put plainly: BSK_4H_Pselectin: BioMAP Diversity Plus: 4H Assay for Pselectin Biomarker Activity (AID 2283026). The settings on record: primary human endothelial cells (HUVEC); actives raise or lower the signal. Summed up: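 Primary human umbilical vein endothelial cells were exposed to test chemical for 24 h, then cell-surface P-selectin was quantified by ELISA. Activity was fitted bidirectionally against DMSO as negative control and baseline.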

A short description of assay [6]: BSK_4H_SRB: Viability Assessment in the BioMAP Diversity Plus: 4H Assay (AID 2283027).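 Also: cells exposed to compound for 24 h before staining.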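 As to AC50: curves fitted both ways versus DMSO so AC50 may be loss or gain.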 Particulars: primary human endothelial cells (HUVEC). In a few lines: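 Human umbilical vein endothelial cells were dosed with chemical and, after 24 h, fixed with 10% TCA, stained with 0.1% sulforhodamine B, and read at 560 nm to give total protein as a cytotoxicity measure. Bidirectional fitting relative to DMSO control.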

Assay [7] can be described thus: BSK_BE3C_SRB: Viability Assessment in the BioMAP Diversity Plus: BE3C Assay (AID 2283028).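 As to AC50: fitted both ways so AC50 may mark signal gain or loss versus DMSO.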 The settings on record: primary human bronchial epithelial cells. In a few lines: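 SRB total-protein staining (0.1%, after TCA fixation) of chemically dosed human bronchial epithelial primary cells at 24 h; DMSO serves as the negative control for bidirectional curve fitting.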

Read-out in assay [8]: Thrombomodulin, THBD (gene 7056)
As to the kind of experiment: BSK_3C_Thrombomodulin: BioMAP Diversity Plus: 3C Assay for Thrombomodulin Biomarker Activity (AID 2283029). The settings on record: primary human endothelial cells (HUVEC); actives raise or lower the signal. In a few lines: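 Primary human umbilical vein endothelial cells (3C system) were exposed to chemical for 24 h, then thrombomodulin levels were measured by ELISA. Activity was fitted bidirectionally against the DMSO negative control as baseline.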

Read-out in assay [9]: Urokinase-type plasminogen activator receptor (uPAR), PLAUR (gene 5329)
Put plainly: BSK_4H_uPAR: BioMAP Diversity Plus: 4H Assay for Urokinase-type plasminogen activator receptor (uPAR) Biomarker Activity (AID 2283030). The settings on record: primary human endothelial cells (HUVEC); actives raise or lower the signal. In a few lines:
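Endpoint derived via bidirectional curve fitting against DMSO baseline; readout was ELISA detection of uPAR on umbilical vein endothelial cells at 24 h post-treatment, with SRB-stained parallel cultures assessing cytotoxicity.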

Read-out in assay [10]: Vascular endothelial growth factor receptor 2 (Homo sapiens) (UniProt P35968)
Put plainly: BSK_4H_VEGFRII: BioMAP Diversity Plus: 4H Assay for Vascular endothelial growth factor receptor 2 (VEGFR2) Biomarker Activity (AID 2283031).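 As to AC50: cell-surface VEGFR2 protein level quantified by ELISA.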 The settings on record: primary human endothelial cells (HUVEC); actives raise or lower the signal. In a few lines:
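In this multiplexed HUVEC system, biomarker ELISA was performed after 24 h chemical exposure. Parallel SRB staining (TCA fixation, 560 nm) tracked cytotoxicity; DMSO served as baseline.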

One may read the AC50 as the midpoint of the concentration-response curve, whichever way the signal moves.

Where “and” joins values, the source holds several entries; their conditions need not be identical. Equal entries are not always repeated. Results filed as inconclusive are left out. Some structures have more than one record in an assay (separate samples or runs), and their calls can disagree. Calls of active or inactive are those of the source. The calls were made as follows, unless noted: active = hit-call score of the fitted dose curve at least 0.9, where 1 is the maximum; inactive = score below 0.9.

human Vitamin D Receptor (VDR), VDR (gene 7421), sequence (P11473 whole entry, looked up): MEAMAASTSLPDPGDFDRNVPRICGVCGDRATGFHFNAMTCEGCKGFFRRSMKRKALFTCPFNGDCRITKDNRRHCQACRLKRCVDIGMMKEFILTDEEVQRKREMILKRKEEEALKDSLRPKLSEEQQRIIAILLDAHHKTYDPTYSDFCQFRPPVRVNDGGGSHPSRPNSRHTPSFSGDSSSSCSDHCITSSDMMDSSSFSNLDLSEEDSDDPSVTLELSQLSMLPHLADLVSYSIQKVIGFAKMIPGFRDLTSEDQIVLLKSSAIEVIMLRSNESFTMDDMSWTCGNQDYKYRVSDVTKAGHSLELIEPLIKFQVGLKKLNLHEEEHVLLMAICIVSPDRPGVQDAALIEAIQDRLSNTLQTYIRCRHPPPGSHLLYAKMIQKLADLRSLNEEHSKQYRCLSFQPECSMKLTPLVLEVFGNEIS

Consider `CCC(=O)O[C@H]1CC[C@H]2[C@@H]3CCC4=CC(=O)CC[C@]4(C)[C@H]3CC[C@]12C`, for which the call in assay [1], in assay [3], in assay [7] and in [8] was inactive. Further, the AC50 in assay [2] is 28.4 µM (active); in assay [4] it was 20.7 µM (active); in [5], 34 µM (active); in assay [6] it was 33.5 µM (active); in assay [9], 30.3 µM (active); in assay [10], 28 µM (active).
As to `O=S(=O)(O)C(F)(F)C(F)(F)C(F)(F)C(F)(F)C(F)(F)C(F)(F)F`, the compound was called inactive in [1], in assay [2], in assay [3], in [4], in assay [5] and in [6]. The outcome in assay [7], in assay [8], in assay [9] and in assay [10] was inactive. Besides, the AC50 is 44.3 µM (active) and 37.7 µM (active) in assay [3]; 17.2 µM (active) in [5].
Consider `CC(C)(O)C(=O)Nc1ccc([N+](=O)[O-])c(C(F)(F)F)c1`, for which the compound was called inactive in assay [1], in [2], in [3], in assay [4], in assay [5] and in assay [6]. Moreover, the outcome in assay [7], in [8], in [9] and in [10] was inactive.
As for `C1CC2OC2CC1C1CO1` (stereo not given), the compound was classed as inactive in [1], in assay [2], in [3], in [4], in assay [5] and in [6]. In addition, the outcome in assay [7], in assay [8], in assay [9] and in [10] was inactive.
In the case of `C=CC(=O)NCNC(=O)C=C`, the result in assay [1], in assay [2], in [3], in assay [4], in assay [5] and in assay [6] was inactive. Also, the outcome in [7], in assay [8], in [9] and in assay [10] was inactive.
Take `CCSC(=O)N(CC)C1CCCCC1`: the compound was called inactive in [1], in assay [2], in [3], in assay [4], in assay [5] and in assay [6]. The result in assay [7], in assay [8], in assay [9] and in assay [10] was inactive.
For `Cc1cc2c3c(c1)C(c1ccccc1)=N[C@@H](NC(=O)c1ccncc1)C(=O)N3CC2`, the outcome in [1], in assay [2], in assay [3], in assay [4], in assay [5] and in assay [6] was inactive. In addition, the outcome in [7], in assay [8], in assay [9] and in assay [10] was inactive.
Regarding `CCC(C)(CC)c1cc(NC(=O)c2c(OC)cccc2OC)on1`, the compound was called inactive in assay [1], in assay [2], in assay [3], in assay [4], in assay [5] and in assay [6]. In addition, the outcome in assay [7], in assay [8], in [9] and in assay [10] was inactive.
In the case of `CCCCCCCCCc1ccc(O)cc1`, the outcome in [1] and in assay [8] was inactive. For the same compound, the half-maximal activity concentration (AC50) in [2] is 15.5 µM (active); in [3], 16.7 µM (active); in assay [4] it was 38.7 µM (active); in [5], 12.5 µM (active); in assay [6], 14.9 µM (active); in assay [7], 15.1 µM (active). In addition, the AC50 in assay [9] was 16.9 µM (active).
With `Cc1ccccc1[N+](=O)[O-]`, the result in assay [1], in [2], in assay [3], in assay [4], in [5] and in assay [6] was inactive. The result in [7], in [8], in [9] and in [10] was inactive.
Turning to `C[C@]12CCC(=O)C=C1CC[C@@H]1[C@@H]2CC[C@@]2(C)[C@H]1CC[C@]2(C)O`, the call in assay [1], in [4], in assay [5], in [6], in assay [7] and in [8] was inactive. Also, the result in assay [9] and in [10] was inactive. Also, the AC50 in assay [2] is 28.3 µM (active); in assay [3], 9.79 µM (active).
Take `Cc1cccc([N+](=O)[O-])c1`: the compound was classed as inactive in assay [1], in assay [2], in [3], in assay [4], in [5] and in assay [6]. Also, the result in assay [7], in [8] and in assay [9] was inactive.
As for `Nc1ccc(-c2ccc(N)cc2)cc1`, the compound was called inactive in [1], in assay [2], in assay [3], in assay [4], in assay [5] and in assay [6]. The outcome in [7], in assay [8], in assay [9] and in assay [10] was inactive.
Regarding `CO/C=C(/C(=O)OC)c1ccccc1COc1cccc(C(F)(F)F)n1`, the result in [1], in assay [3], in assay [4], in assay [5], in assay [7] and in [8] was inactive. For the same compound, the result in assay [9] and in assay [10] was inactive. In addition, the AC50 in assay [2] was 20 µM (active); in [6] it was 7.84 µM (active).
Regarding `COc1ccc(O)c(C(C)(C)C)c1`, the result in [1], in assay [2], in assay [3], in assay [4], in assay [5] and in assay [6] was inactive. For the same compound, the outcome in assay [7], in assay [8], in assay [9] and in [10] was inactive.
Consider `Clc1ccc(C(c2ccccc2Cl)C(Cl)(Cl)Cl)cc1` (stereo not given), for which the outcome in [1], in assay [3], in assay [7] and in assay [8] was inactive. For the same compound, the AC50 in assay [2] is 16.1 µM (active); in [4], 26.4 µM (active); in assay [5], 19.1 µM (active); in [6], 19.5 µM (active); in assay [9] it was 21.2 µM (active); in assay [10] it was 17.2 µM (active).
